Source: PubChem
This is a sample that favours compounds with a hit; in the whole collection about 19% have one here.
TDP1 cell noCPT – qHTS for Inhibitors of human tyrosyl-DNA phosphodiesterase 1 (TDP1): qHTS in cells in absence of CPT | DT40 Tdp1-/- hTDP1 cells, no CPT, ATP luminescence, 48 h | Potency, µM (top dose mostly 46.2 µM), for the others: at the highest dose activity change, negative = growth inhibition, usual class: inhibitors | 420,000 compounds, 15% hits | AID 686978, 2013; further: potency means the concentration at half of the fitted maximal effect; nearly all actives have a fitted effect of over 55% in size
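Chicken DT40 Tdp1-/- cells stably complemented with human TDP1 were seeded at 400 cells/well with DMSO in place of 20 nM camptothecin. After compound pinning, cells grew at least 48 hr at 37 °C; viability read by CellTiter-Glo luminescence.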
HT1080NT lethal – qHTS for induction of synthetic lethality in tumor cells producing 2HG: qHTS for the HT-1080-NT fibrosarcoma cell line. Potency, µM (titrated, usually from 46.1 µM), without a hit: at the top dose activity, negative = less viability, most hits filed as cytotoxic. 360,000 compounds, 1.6% hits. HT-1080-NT fibrosarcoma viability, CellTiter-Glo ATP luminescence, 48 h;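 further: NT is the 2HG producing partner of a matched IDH1 knockdown line; potency means the concentration at half of the fitted maximal effect; 0% = DMSO-treated cells and -100% = media-only wells without cells; nearly all actives have a fitted effect of over 55% in size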
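Viability of the 2HG-overproducing fibrosarcoma line after 48 hours of compound exposure at 37 degrees C was determined by luminescence with CellTiter-Glo, and concentration-effect curves were then fitted and categorized.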
IL-1B inflam inh – qHTS for Inhibitors of Inflammasome Signaling: IL-1-beta AlphaLISA Primary Screen. THP-1 LPS/ATP IL-1B secretion, AlphaLISA, 16 h; hits give low values. activity change, % at 57.5 µM. 360,000 compounds, 4.7% hits. AID 743279, 2014; in the data active means activity change below about -50%; inconclusive means mostly about -30% to -49%
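THP-1 cells pretreated 1 hr with compounds (up to 57.5 uM final), then stimulated with LPS (250 ng/mL final) plus ATP (1.25 mM final); secreted IL-1B measured by AlphaLISA after 16 hr, decreased signal indicating inhibition.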
HT1080 IDH1KD tx – qHTS for induction of synthetic lethality in tumor cells producing 2HG: qHTS for the HT-1080-IDH1KD cell line | Potency, µM (titrated, usually from 46.1 µM), inactives show top-dose activity, negative = toxicity, most hits filed as cytotoxic | AID 686971, 2013 | 360,000 compounds, 2% hits | HT-1080 IDH1 knockdown viability, ATP luminescence, 48 h;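 further: potency means the concentration at half of the fitted maximal effect; 0% = DMSO wells and -100% = cell-free medium wells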
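Using the IDH1-knockdown HT-1080 line run in the same batch and compound series as the NT line, viability after 48 h at 37 °C was determined by CellTiter-Glo luminescence and expressed as % activity.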
uPA surface inh – qHTS for Inhibitors of Cell Surface uPA Generation | cell surface uPA generation assay, qHTS | Potency, µM (titrated, usually from 38.3 µM), for the others: top-dose activity change, negative = inhibition, most hits filed as inhibitors | 330,000 compounds, 0.31% hits | AID 540303, 2011; active means well fitted inhibition curve with a large enough effect; inconclusive means small, poorly fitted or top-dose-only effect; inactive means no such curve, though single readings can be large or run the other way; tested in mouse RAW 264.7 cells; further: potency means the concentration at half of the fitted maximal effect; nearly all actives have a fitted effect of over 55% in size
DT40 TDP1 CPT – qHTS for Inhibitors of human tyrosyl-DNA phosphodiesterase 1 (TDP1): qHTS in cells in presence of CPT; 420,000 compounds, 12% hits; Potency, µM (series often up to 46.2 µM), for inactives: at the highest dose activity change, negative = growth inhibition, most hits filed as inhibitors; chicken DT40 Tdp1-/-;hTDP1 cells + 20 nM CPT, ATP luminescence, 48 h; further: potency means the concentration at half of the fitted maximal effect; nearly all actives have a fitted effect of over 55% in size
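Chicken DT40 Tdp1-/- cells stably complemented with human TDP1 were seeded at 400 cells/well in medium containing 20 nM camptothecin, exposed to pin-transferred compounds, and grown at 37 °C for at least 48 hr. Viability was read as ATP luminescence.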
* = called active by the depositor; ? = inconclusive; . = no result shown; [ ] = remark or other dose. Unless noted, the call rests on the fitted dose curve; in most records, active means well fitted curve in the direction sought with a large enough effect; inconclusive means small, poorly fitted or top-dose-only effect, or another doubt; inactive means no such curve, though single readings can be large; an effect the other way counts as inactive or inconclusive. Unless noted, on the % scale 0 is the no-effect control and ±100 the full control effect.

SMILES	TDP1 cell noCPT	HT1080NT lethal	IL-1B inflam inh	HT1080 IDH1KD tx	uPA surface inh	DT40 TDP1 CPT
CCCN(C(=O)c1c(C)oc2ncnc(N3CCOCC3)c12)c1ccc(Cl)c(Cl)c1	0%	.	.	.	.	-1%
Cc1onc(-c2c(Cl)cccc2Cl)c1C(=O)N1CCN(c2ccc(F)cc2)CC1	?	-4%	-19	-6%	1%	?
Cc1ccc(OCC(=O)c2cc(C)n(C3CC3)c2C)c([N+](=O)[O-])n1	23µM*	4%	4	3%	-2%	?
CCN(CC)c1ccc(-c2sc(Nc3ccccc3)n[n+]2-c2ccc(F)cc2)cc1	26µM*	-10%	-1	?	5%	?
N#C/C(=C/c1cccc(O)c1)C(=O)NCc1ccc(Cl)cc1	16µM*	?	-103*	?	1%	?
S=C(NC1CCCCC1)N1CCc2ccccc2C1	?	-9%	6	?	-5%	?
O=C(c1ccc(N2CN(C(=O)c3ccco3)c3nc4ccccc4nc32)cc1)N1CCOCC1	23µM*	?	-59*	3%[9.24 µM]	-6%	13µM*
Cc1nnc(SCC(=O)Nc2ncc3c(n2)CC(c2ccccc2)CC3=O)s1 (stereo not drawn)	-14%	-6%	-6	-3%	1%	?
COCCn1c(=O)c(-c2cccs2)nc2cnc(Nc3ccccc3)nc21	-3%	.	.	.	.	1%
COc1ccc2[nH]c3c(c2c1)CCN1C(=O)C(CC(=O)NC/C=C(\C)CCC=C(C)C)C[C@H](C(=O)N(C(C)C)C(C)C)[C@@]31C (stereo partly drawn)	18µM*	?	-64*	?	?	?
CN(C)c1ccc(CNC(=O)CN2C(=O)C3CCCCN3c3ccc(C(=O)N4CCCC4)cc32)cc1 (stereo not drawn)	?	.	.	.	.	23µM*
CC1(C(=O)NS(=O)(=O)c2ccc(Cl)cc2)CCN1C(=O)C1CC1 (stereo not drawn)	0%	7%	12	17%	.	-20%
COc1ccc(-c2nc(C#N)c(N3CCCCCC3)o2)cc1	18µM*	0%	-63*	-18%	5%	18µM*
CNC(=O)c1ccc(=O)n(Cc2cccc(C(F)(F)F)c2)c1	3%	9%	4	14%	-3%	25%
Cc1ccc(S(=O)(=O)c2nnn3c2nc(NC2CCN(Cc4ccccc4)CC2)c2ccccc23)cc1C	5.8µM*	-3%	-7	-16%	-15%	12µM*
C/C=C/C=N/Nc1nc(-c2ccc([N+](=O)[O-])cc2)cs1	23µM*	-9%	-25	-11%	-6%	?
CC(C(=O)Nc1ccc(Cl)cc1Cl)N1C(=O)NC2(CCCCCCC2)C1=O (stereo not drawn)	?	-1%	8	-7%	-3%	?
COc1cc(/C=C/C(=O)OCC(=O)N2CCC(C)CC2)ccc1O	-15%	-13%	0	-19%	-9%	-10%
CCC(=O)N1CCC2(CC1)Oc1ccc(Cl)cc1C(=O)C21CC(c2ccccc2)=NO1 (stereo not drawn)	26µM*	-1%	-19	-7%	9%	?
CCCCCC(=O)Nc1cccc(C2=NOC3(C2)C[C@@H](C(N)=O)N(C(=O)C2(C)CC2)C3)c1 (stereo partly drawn)	-8%	8%	19	5%	16%	3%
O=C(Nc1ccc(-c2cn3ccsc3n2)cc1)C1COc2ccccc2O1 (stereo not drawn)	?	-24%	-3	?	-1%	21µM*
O=C(c1cc(COc2c(F)cccc2F)on1)N1CCC(c2ccccc2F)C1 (stereo not drawn)	?	28%	?	18%	-1%	-1%
Cc1cc(C)n2nc(SCC(=O)NC3(C#N)CCCCC3)nc2n1	-16%	8%	8	5%	.	-17%
CCOC(=O)C1(CCCc2ccccc2)CCN(C(=O)c2n[nH]c(CC)c2C)CC1	13µM*	-4%	?	-19%	.	23µM*
Cc1ccc(NC(=S)/N=C(\N)Nc2nc(C)c3cc(C)c(C)cc3n2)cc1C	?	6%	-14	-4%	1%	?
SMILES	TDP1 cell noCPT	HT1080NT lethal	IL-1B inflam inh	HT1080 IDH1KD tx	uPA surface inh	DT40 TDP1 CPT
Clc1cccc(CNc2ccn3nc(-c4cccc(Cl)c4)cc3n2)c1	?	?	-51*	?	.	?
CCOC(=O)C1CCCCN1S(=O)(=O)c1ccc2c(c1)CC(C)N2C(=O)C1CCC1 (stereo not drawn)	9.2µM*	?	-6	-5%	-4%	23µM*
Cc1ccccc1C(=O)OCc1cc(=O)n2nc(C3CC3)sc2n1	-24%	.	.	.	.	-14%
O=C(Nc1nccs1)c1ccc2ccccc2n1	-18%	?	79	-16%	-10%	-10%
Cc1ccc(-n2nc(C)c3c2C(Br)C(C)(C)CC3=O)nc1 (stereo not drawn)	-33%	1%	0	2%	-14%	?
COc1ccccc1/C=C\C=N\n1c(-c2ccc(Cl)cc2)n[nH]c1=S	?	-5%	0	-1%	0%	?
CCCN1Cc2cccc(C(=O)Nc3ccc(OC)cc3OC)c2C1=O	23µM*	.	.	.	.	?
COCCNC(=O)CSc1nnc(-c2ccccc2)c(-c2ccccc2)n1	13%	4%	9	16%	3%	6%
Cn1c(C(=O)N2CCN(c3ccccc3)CC2)cc2cc(Cl)ccc21	-2%	-4%	36	3%	0%	-20%
Cc1ccc(N/C(N)=N/c2nc(CSc3ccccn3)cc(=O)[nH]2)c(C)c1	18µM*	18%	9	?	3%	?
CC(C)OCCCn1c(SCC(=O)N2CCc3ccccc32)nc2ccccc2c1=O	12µM*	-19%	0	?	9%	?
NC(=O)c1nsc(C(=O)N(c2cccc(F)c2)C(C(=O)NC2CCCC2)c2ccc(O)cc2)c1N (stereo not drawn)	-19%	-23%	6	-7%	4%	-27%
COc1cc(OC)cc(C(=O)OC/C(O)=C(\C#N)c2nc3ccccc3[nH]2)c1	?	-28%	41	-28%	6%	?
CC1(C(=O)NS(=O)(=O)c2cccc(F)c2)CCN1C(=O)CC1CCCC1 (stereo not drawn)	5%	?	0	26%	.	-4%
